# In article PMC11006913:
# Changes are numbered by the printed parent chain.
# What was measured:
# Assay in all cases: PBM; 200 nM protein, PBS
# Details in all cases: dsDNA, one strand shown
# [1] = target: NKX2-5 (Homo sapiens, UniProt P52952 125-210, R139K)
# [2] = target: T1, NKX2-4 (Homo sapiens, UniProt Q9H2Z4 175-261, P217L)
# T1 sequence: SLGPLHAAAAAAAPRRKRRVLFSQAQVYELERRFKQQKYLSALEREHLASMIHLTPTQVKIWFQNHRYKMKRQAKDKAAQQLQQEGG
# [3] = target: T2, NKX2-4 (Homo sapiens, UniProt Q9H2Z4 175-261, T231S)
# T2 sequence: T1 sequence with L43P, T57S
# [4] = target: T3, NKX2-4 (Homo sapiens, UniProt Q9H2Z4 175-261)
# T3 sequence: T1 sequence with L43P
# [5] = target: T4, NKX2-6 (Homo sapiens, UniProt A6NCS4 118-204, R150C)
# T4 sequence: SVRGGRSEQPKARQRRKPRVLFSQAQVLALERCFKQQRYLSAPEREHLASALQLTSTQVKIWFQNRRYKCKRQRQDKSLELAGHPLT
# [6] = target: T5, NKX2-6 (Homo sapiens, UniProt A6NCS4 118-204)
# T5 sequence: T4 sequence with C33R
# [7] = target: T6, NKX2-4 (Homo sapiens, UniProt Q9H2Z4 175-261, R246Q)
# T6 sequence: T1 sequence with L43P, R72Q
# [8] = target: T7, NKX2-6 (Homo sapiens, UniProt A6NCS4 118-204, F151L)
# T7 sequence: T4 sequence with C33R, F34L
# [9] = target: NKX2-5 (Homo sapiens, UniProt P52952 125-210)
# Chain of NKX2-5 (Homo sapiens, UniProt P52952 125-210) (P52952 125-210): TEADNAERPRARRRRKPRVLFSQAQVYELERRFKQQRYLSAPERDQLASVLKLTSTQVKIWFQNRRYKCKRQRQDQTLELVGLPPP
# [10] = target: NKX3-2 (Homo sapiens, UniProt P78367 192-278, P234S)
# Chain of NKX3-2 (Homo sapiens, UniProt P78367 192-278, P234S) (P78367 192-278 P234S): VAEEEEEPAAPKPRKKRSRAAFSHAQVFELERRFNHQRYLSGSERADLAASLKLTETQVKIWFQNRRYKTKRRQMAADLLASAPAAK
# [11] = target: NKX3-2 (Homo sapiens, UniProt P78367 192-278)
# Chain of NKX3-2 (Homo sapiens, UniProt P78367 192-278) (P78367 192-278): as the sequence (P78367 192-278 P234S) above, with S43P counted along it
# Chain of NKX2-5 (Homo sapiens, UniProt P52952 125-210, R139K) (P52952 125-210 R139K): as the sequence (P52952 125-210) above, with R15K counted along it
Sequence,binding signal [1],binding signal [2],binding signal [3],binding signal [4],binding signal [5],binding signal [6],binding signal [7],binding signal [8],binding signal [9],binding signal [10],binding signal [11]
CACTTGAG,"13.3 upbm affinity estimate (log intensity, higher = more binding, comparable within an allelic series)","12.9 upbm affinity estimate (log intensity, higher = more binding, comparable within an allelic series)","13.3 upbm affinity estimate (log intensity, higher = more binding, comparable within an allelic series)","12.8 upbm affinity estimate (log intensity, higher = more binding, comparable within an allelic series)","12.1 upbm affinity estimate (log intensity, higher = more binding, comparable within an allelic series)","14 upbm affinity estimate (log intensity, higher = more binding, comparable within an allelic series)","13.5 upbm affinity estimate (log intensity, higher = more binding, comparable within an allelic series)","11.3 upbm affinity estimate (log intensity, higher = more binding, comparable within an allelic series)","13.2 upbm affinity estimate (log intensity, higher = more binding, comparable within an allelic series)",,
ACCACTTG,"12.8 upbm affinity estimate (log intensity, higher = more binding, comparable within an allelic series)","12.6 upbm affinity estimate (log intensity, higher = more binding, comparable within an allelic series)","13 upbm affinity estimate (log intensity, higher = more binding, comparable within an allelic series)","12.5 upbm affinity estimate (log intensity, higher = more binding, comparable within an allelic series)","11.8 upbm affinity estimate (log intensity, higher = more binding, comparable within an allelic series)","13.5 upbm affinity estimate (log intensity, higher = more binding, comparable within an allelic series)","13.1 upbm affinity estimate (log intensity, higher = more binding, comparable within an allelic series)","10.7 upbm affinity estimate (log intensity, higher = more binding, comparable within an allelic series)","12.6 upbm affinity estimate (log intensity, higher = more binding, comparable within an allelic series)","12.6 upbm affinity estimate (log intensity, higher = more binding, comparable within an allelic series)","12.7 upbm affinity estimate (log intensity, higher = more binding, comparable within an allelic series)"
AAGTGGTA,"12.5 upbm affinity estimate (log intensity, higher = more binding, comparable within an allelic series)","12.4 upbm affinity estimate (log intensity, higher = more binding, comparable within an allelic series)","12.9 upbm affinity estimate (log intensity, higher = more binding, comparable within an allelic series)","12.3 upbm affinity estimate (log intensity, higher = more binding, comparable within an allelic series)","11.9 upbm affinity estimate (log intensity, higher = more binding, comparable within an allelic series)","13.4 upbm affinity estimate (log intensity, higher = more binding, comparable within an allelic series)","12.9 upbm affinity estimate (log intensity, higher = more binding, comparable within an allelic series)","10.7 upbm affinity estimate (log intensity, higher = more binding, comparable within an allelic series)","12.5 upbm affinity estimate (log intensity, higher = more binding, comparable within an allelic series)","12.8 upbm affinity estimate (log intensity, higher = more binding, comparable within an allelic series)","12.9 upbm affinity estimate (log intensity, higher = more binding, comparable within an allelic series)"
CCCACTTA,"13 upbm affinity estimate (log intensity, higher = more binding, comparable within an allelic series)","12.7 upbm affinity estimate (log intensity, higher = more binding, comparable within an allelic series)","13 upbm affinity estimate (log intensity, higher = more binding, comparable within an allelic series)","12.6 upbm affinity estimate (log intensity, higher = more binding, comparable within an allelic series)","12.2 upbm affinity estimate (log intensity, higher = more binding, comparable within an allelic series)","13.7 upbm affinity estimate (log intensity, higher = more binding, comparable within an allelic series)","13.1 upbm affinity estimate (log intensity, higher = more binding, comparable within an allelic series)","11.1 upbm affinity estimate (log intensity, higher = more binding, comparable within an allelic series)","12.9 upbm affinity estimate (log intensity, higher = more binding, comparable within an allelic series)","13.2 upbm affinity estimate (log intensity, higher = more binding, comparable within an allelic series)","13.2 upbm affinity estimate (log intensity, higher = more binding, comparable within an allelic series)"
CACTCAAG,"12.5 upbm affinity estimate (log intensity, higher = more binding, comparable within an allelic series)","12.5 upbm affinity estimate (log intensity, higher = more binding, comparable within an allelic series)","13 upbm affinity estimate (log intensity, higher = more binding, comparable within an allelic series)","12.4 upbm affinity estimate (log intensity, higher = more binding, comparable within an allelic series)","11.6 upbm affinity estimate (log intensity, higher = more binding, comparable within an allelic series)","13.5 upbm affinity estimate (log intensity, higher = more binding, comparable within an allelic series)","13.1 upbm affinity estimate (log intensity, higher = more binding, comparable within an allelic series)","10.5 upbm affinity estimate (log intensity, higher = more binding, comparable within an allelic series)","12.3 upbm affinity estimate (log intensity, higher = more binding, comparable within an allelic series)",,
AAGTGGCT,"12.5 upbm affinity estimate (log intensity, higher = more binding, comparable within an allelic series)","12.5 upbm affinity estimate (log intensity, higher = more binding, comparable within an allelic series)","12.9 upbm affinity estimate (log intensity, higher = more binding, comparable within an allelic series)","12.4 upbm affinity estimate (log intensity, higher = more binding, comparable within an allelic series)","11.8 upbm affinity estimate (log intensity, higher = more binding, comparable within an allelic series)","13.4 upbm affinity estimate (log intensity, higher = more binding, comparable within an allelic series)","13 upbm affinity estimate (log intensity, higher = more binding, comparable within an allelic series)","10.6 upbm affinity estimate (log intensity, higher = more binding, comparable within an allelic series)","12.4 upbm affinity estimate (log intensity, higher = more binding, comparable within an allelic series)","12.8 upbm affinity estimate (log intensity, higher = more binding, comparable within an allelic series)","12.9 upbm affinity estimate (log intensity, higher = more binding, comparable within an allelic series)"
TACTTGAA,"12.6 upbm affinity estimate (log intensity, higher = more binding, comparable within an allelic series)","12.7 upbm affinity estimate (log intensity, higher = more binding, comparable within an allelic series)","13.2 upbm affinity estimate (log intensity, higher = more binding, comparable within an allelic series)","12.6 upbm affinity estimate (log intensity, higher = more binding, comparable within an allelic series)","11.6 upbm affinity estimate (log intensity, higher = more binding, comparable within an allelic series)","13.4 upbm affinity estimate (log intensity, higher = more binding, comparable within an allelic series)","13.3 upbm affinity estimate (log intensity, higher = more binding, comparable within an allelic series)","10.8 upbm affinity estimate (log intensity, higher = more binding, comparable within an allelic series)","12.5 upbm affinity estimate (log intensity, higher = more binding, comparable within an allelic series)",,
CTACTTGA,"12.3 upbm affinity estimate (log intensity, higher = more binding, comparable within an allelic series)","12.6 upbm affinity estimate (log intensity, higher = more binding, comparable within an allelic series)","13 upbm affinity estimate (log intensity, higher = more binding, comparable within an allelic series)","12.4 upbm affinity estimate (log intensity, higher = more binding, comparable within an allelic series)","11.6 upbm affinity estimate (log intensity, higher = more binding, comparable within an allelic series)","13.3 upbm affinity estimate (log intensity, higher = more binding, comparable within an allelic series)","13.1 upbm affinity estimate (log intensity, higher = more binding, comparable within an allelic series)","10.5 upbm affinity estimate (log intensity, higher = more binding, comparable within an allelic series)","12.3 upbm affinity estimate (log intensity, higher = more binding, comparable within an allelic series)",,
ACACTTAA,"13 upbm affinity estimate (log intensity, higher = more binding, comparable within an allelic series)","12.6 upbm affinity estimate (log intensity, higher = more binding, comparable within an allelic series)","13 upbm affinity estimate (log intensity, higher = more binding, comparable within an allelic series)","12.5 upbm affinity estimate (log intensity, higher = more binding, comparable within an allelic series)","12 upbm affinity estimate (log intensity, higher = more binding, comparable within an allelic series)","13.8 upbm affinity estimate (log intensity, higher = more binding, comparable within an allelic series)","13.1 upbm affinity estimate (log intensity, higher = more binding, comparable within an allelic series)","11.5 upbm affinity estimate (log intensity, higher = more binding, comparable within an allelic series)","12.8 upbm affinity estimate (log intensity, higher = more binding, comparable within an allelic series)","12.7 upbm affinity estimate (log intensity, higher = more binding, comparable within an allelic series)","12.8 upbm affinity estimate (log intensity, higher = more binding, comparable within an allelic series)"
AAGTACTT,"13.2 upbm affinity estimate (log intensity, higher = more binding, comparable within an allelic series)","12.9 upbm affinity estimate (log intensity, higher = more binding, comparable within an allelic series)","13.3 upbm affinity estimate (log intensity, higher = more binding, comparable within an allelic series)","12.7 upbm affinity estimate (log intensity, higher = more binding, comparable within an allelic series)","12.1 upbm affinity estimate (log intensity, higher = more binding, comparable within an allelic series)","13.8 upbm affinity estimate (log intensity, higher = more binding, comparable within an allelic series)","13.3 upbm affinity estimate (log intensity, higher = more binding, comparable within an allelic series)","11.5 upbm affinity estimate (log intensity, higher = more binding, comparable within an allelic series)","13 upbm affinity estimate (log intensity, higher = more binding, comparable within an allelic series)","12.6 upbm affinity estimate (log intensity, higher = more binding, comparable within an allelic series)","12.7 upbm affinity estimate (log intensity, higher = more binding, comparable within an allelic series)"
AAGTACCT,"12.6 upbm affinity estimate (log intensity, higher = more binding, comparable within an allelic series)","12.5 upbm affinity estimate (log intensity, higher = more binding, comparable within an allelic series)","12.9 upbm affinity estimate (log intensity, higher = more binding, comparable within an allelic series)","12.4 upbm affinity estimate (log intensity, higher = more binding, comparable within an allelic series)","11.7 upbm affinity estimate (log intensity, higher = more binding, comparable within an allelic series)","13.4 upbm affinity estimate (log intensity, higher = more binding, comparable within an allelic series)","12.9 upbm affinity estimate (log intensity, higher = more binding, comparable within an allelic series)","10.6 upbm affinity estimate (log intensity, higher = more binding, comparable within an allelic series)","12.4 upbm affinity estimate (log intensity, higher = more binding, comparable within an allelic series)","12.6 upbm affinity estimate (log intensity, higher = more binding, comparable within an allelic series)","12.6 upbm affinity estimate (log intensity, higher = more binding, comparable within an allelic series)"
AAGTGGAT,"12.5 upbm affinity estimate (log intensity, higher = more binding, comparable within an allelic series)","12.5 upbm affinity estimate (log intensity, higher = more binding, comparable within an allelic series)","12.8 upbm affinity estimate (log intensity, higher = more binding, comparable within an allelic series)","12.3 upbm affinity estimate (log intensity, higher = more binding, comparable within an allelic series)","11.8 upbm affinity estimate (log intensity, higher = more binding, comparable within an allelic series)","13.3 upbm affinity estimate (log intensity, higher = more binding, comparable within an allelic series)","12.9 upbm affinity estimate (log intensity, higher = more binding, comparable within an allelic series)","10.7 upbm affinity estimate (log intensity, higher = more binding, comparable within an allelic series)","12.5 upbm affinity estimate (log intensity, higher = more binding, comparable within an allelic series)","12.8 upbm affinity estimate (log intensity, higher = more binding, comparable within an allelic series)","12.8 upbm affinity estimate (log intensity, higher = more binding, comparable within an allelic series)"
